Results published in PubChem BioAssay AID1159580 (chemical genetic matrix, 2015).
Screen size: about 5,500 compounds; about 2,000 (36%) were called active. Inconclusive results (about 18%) are left out. No stated cut-off is given here; in the data, active means normalized growth mostly below about 0.91 (no sharp cut-off); inconclusive means no clear call, values can overlap the other calls; inactive means mostly above about 0.92. The list shows a part of the results.

Experiment: chemical genetic growth profiling, strain panel (AID 1159580);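 further: tested at 20 µM; growth read once vehicle control cultures reached saturation at 30 °C; 1 = growth at the plate median or of vehicle wells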
Conditions: growth OD

Measured: normalized growth

O=C1CN(/N=C\c2ccc([N+](=O)[O-])o2)C(=O)N1
inactive: S. cerevisiae deletion strains, locus YJR075W, strain HOC1, stronger effect = lower value 0.986 | S. cerevisiae deletion strains, locus YKL009W, strain mrt4, stronger effect = lower value 0.967 | S. cerevisiae deletion strains, locus YKL068W, stronger effect = lower value 1 | S. cerevisiae deletion strains, locus YKL085W, strain MDH1 (second series), stronger effect = lower value 0.991 | S. cerevisiae deletion strains, locus YKL085W, strain MDH1, stronger effect = lower value 0.991 | S. cerevisiae deletion strains, locus YKL160W, strain elf1, stronger effect = lower value 0.985 | S. cerevisiae deletion strains, locus YKL190W, strain CNB1, stronger effect = lower value 0.996 | S. cerevisiae deletion strains, locus YKR001C, strain vps1, stronger effect = lower value 0.965 | S. cerevisiae deletion strains, locus YKR026C, strain gcn3, stronger effect = lower value 0.979 | S. cerevisiae deletion strains, locus YKR091W, strain srl3, stronger effect = lower value 0.979 | S. cerevisiae deletion strains, locus YLL001W, strain dnm1, stronger effect = lower value 1 | S. cerevisiae deletion strains, locus YLL026W, stronger effect = lower value 0.992 | S. cerevisiae deletion strains, locus YLL041C, strain sdh2, stronger effect = lower value 0.978 | S. cerevisiae deletion strains, locus YLR027C, strain aat2, stronger effect = lower value 0.975 | S. cerevisiae deletion strains, locus YLR039C, strain RIC1, stronger effect = lower value 0.983 | S. cerevisiae deletion strains, locus YLR058C, strain SHM2, stronger effect = lower value 1.01 | S. cerevisiae deletion strains, locus YLR102C, strain apc9, stronger effect = lower value 0.993 | S. cerevisiae deletion strains, locus YLR113W, strain HOG1, stronger effect = lower value 0.968 | S. cerevisiae deletion strains, locus YLR221C, strain rsa3, stronger effect = lower value 0.976 | S. cerevisiae deletion strains, locus YLR258W, strain gsy2, stronger effect = lower value 0.975 | S. cerevisiae deletion strains, locus YLR262C, strain YPT6 (second series), stronger effect = lower value 0.976 | S. cerevisiae deletion strains, locus YLR262C, strain YPT6, stronger effect = lower value 1.04 | S. cerevisiae deletion strains, locus YLR268W, strain sec22, stronger effect = lower value 0.996 | S. cerevisiae deletion strains, locus YLR320W, strain mms22, stronger effect = lower value 0.935 | S. cerevisiae deletion strains, locus YLR330W, strain CHS5, stronger effect = lower value 1 | S. cerevisiae deletion strains, locus YLR342W, strain FKS1 (second series), stronger effect = lower value 0.983 | S. cerevisiae deletion strains, locus YLR342W, strain FKS1, stronger effect = lower value 0.979 | S. cerevisiae deletion strains, locus YLR357W, strain rsc2, stronger effect = lower value 0.954 | S. cerevisiae deletion strains, locus YLR370C, strain arc18, stronger effect = lower value 0.985 | S. cerevisiae deletion strains, locus YLR371W, strain rom2, stronger effect = lower value 1.01 | S. cerevisiae deletion strains, locus YLR384C, strain iki3, stronger effect = lower value 0.986 | S. cerevisiae deletion strains, locus YLR418C, strain cdc73, stronger effect = lower value 0.885 | S. cerevisiae deletion strains, locus YML016C, strain PPZ1, stronger effect = lower value 0.998 | S. cerevisiae deletion strains, locus YML032C, strain rad52, stronger effect = lower value 0.929 | S. cerevisiae deletion strains, locus YML120C, strain ndi1, stronger effect = lower value 0.982 | S. cerevisiae deletion strains, locus YML124C, strain tub3, stronger effect = lower value 0.991 | S. cerevisiae deletion strains, locus YMR078C, strain ctf18, stronger effect = lower value 0.989 | S. cerevisiae deletion strains, locus YMR125W, strain sto1, stronger effect = lower value 0.943 | S. cerevisiae deletion strains, locus YMR129W, stronger effect = lower value 0.965 | S. cerevisiae deletion strains, locus YMR205C, strain PFK2, stronger effect = lower value 0.993 | S. cerevisiae deletion strains, locus YMR223W, strain ubp8, stronger effect = lower value 0.949 | S. cerevisiae deletion strains, locus YMR231W, strain pep5, stronger effect = lower value 0.985 | S. cerevisiae deletion strains, locus YMR263W, strain SAP30, stronger effect = lower value 0.977 | S. cerevisiae deletion strains, locus YMR307W, strain GAS1, stronger effect = lower value 0.973 | S. cerevisiae deletion strains, locus YNL067W, strain RPL9B, stronger effect = lower value 0.982 | S. cerevisiae deletion strains, locus YNL071W, strain lat1, stronger effect = lower value 0.959 | S. cerevisiae deletion strains, locus YNL128W, strain TEP1, stronger effect = lower value 0.974 | S. cerevisiae deletion strains, locus YNL153C, strain GIM3, stronger effect = lower value 0.966 | S. cerevisiae deletion strains, locus YNL183C, strain NPR1, stronger effect = lower value 0.879 | S. cerevisiae deletion strains, locus YNL209W, strain ssb2, stronger effect = lower value 0.975 | S. cerevisiae deletion strains, locus YNL233W, strain BNI4, stronger effect = lower value 0.995 | S. cerevisiae deletion strains, locus YNL248C, strain rpa49, stronger effect = lower value 0.923 | S. cerevisiae deletion strains, locus YNL271C, strain bni1, stronger effect = lower value 0.998 | S. cerevisiae deletion strains, locus YNL298W, strain CLA4, stronger effect = lower value 0.991 | S. cerevisiae deletion strains, locus YNL307C, strain MCK1, stronger effect = lower value 0.952 | S. cerevisiae deletion strains, locus YNL322C, strain KRE1 (second series), stronger effect = lower value 0.98 | S. cerevisiae deletion strains, locus YNL322C, strain KRE1, stronger effect = lower value 1.01 | S. cerevisiae deletion strains, locus YNR049C, strain mso1, stronger effect = lower value 0.984 | S. cerevisiae deletion strains, locus YNR052C, strain pop2, stronger effect = lower value 0.998 | S. cerevisiae deletion strains, locus YOL006C, strain TOP1, stronger effect = lower value 1.03 | S. cerevisiae deletion strains, locus YOL012C, strain htz1 0.88 | S. cerevisiae deletion strains, locus YOL147C, strain pex11, stronger effect = lower value 0.999 | S. cerevisiae deletion strains, locus YOR001W, strain rrp6, stronger effect = lower value 0.977 | S. cerevisiae deletion strains, locus YOR061W, strain CKA2, stronger effect = lower value 0.998 | S. cerevisiae deletion strains, locus YOR069W, strain VPS5, stronger effect = lower value 0.999 | S. cerevisiae deletion strains, locus YOR070C, strain gyp1, stronger effect = lower value 0.98 | S. cerevisiae deletion strains, locus YOR080W, strain dia2, stronger effect = lower value 0.983 | S. cerevisiae deletion strains, locus YOR083W, strain WHI5, stronger effect = lower value 1 | S. cerevisiae deletion strains, locus YOR106W, strain vam3, stronger effect = lower value 0.969 | S. cerevisiae deletion strains, locus YOR136W, strain idh2, stronger effect = lower value 0.983 | S. cerevisiae deletion strains, locus YOR144C, strain elg1, stronger effect = lower value 1.02 | S. cerevisiae deletion strains, locus YOR184W, strain ser1, stronger effect = lower value 0.932 | S. cerevisiae deletion strains, locus YOR231W, strain MKK1, stronger effect = lower value 0.889 | S. cerevisiae deletion strains, locus YOR265W, strain rbl2, stronger effect = lower value 0.979 | S. cerevisiae deletion strains, locus YOR270C, strain vph1, stronger effect = lower value 0.874 | S. cerevisiae deletion strains, locus YOR290C, strain snf2, stronger effect = lower value 0.961 | S. cerevisiae deletion strains, locus YOR316C, strain cot1, stronger effect = lower value 0.999 | S. cerevisiae deletion strains, locus YPL051W, strain arl3, stronger effect = lower value 0.979 | S. cerevisiae deletion strains, locus YPL055C, strain LGE1, stronger effect = lower value 0.97 | S. cerevisiae deletion strains, locus YPL078C, strain atp4, stronger effect = lower value 0.956 | S. cerevisiae deletion strains, locus YPL106C, strain sse1, stronger effect = lower value 0.964 | S. cerevisiae deletion strains, locus YPL240C, strain hsp82, stronger effect = lower value 0.974 | S. cerevisiae deletion strains, locus YPL241C, strain CIN2, stronger effect = lower value 0.996 | S. cerevisiae deletion strains, locus YPL256C, strain CLN2, stronger effect = lower value 0.956 | S. cerevisiae deletion strains, locus YPR119W, strain clb2, stronger effect = lower value 1 | S. cerevisiae deletion strains, locus YPR141C, strain kar3, stronger effect = lower value 1.01 | S. cerevisiae deletion strains, locus YPR163C, strain tif3, stronger effect = lower value 1 | S. cerevisiae deletion strains, locus YPR167C, strain met16, stronger effect = lower value 1 | S. cerevisiae deletion strains, strain wtn01, stronger effect = lower value 0.99 | S. cerevisiae strains, strain wild type, stronger effect = lower value 0.997
active: S. cerevisiae deletion strains, locus YMR058W, strain fet3, stronger effect = lower value 0.898 | S. cerevisiae deletion strains, locus YNL250W, strain rad50, stronger effect = lower value 0.877
